In PubChem BioAssay AID720697 (Broad Institute, 2013) one finds outcome and activity change, negative = cytotoxicity data, which are given here for 9 compounds.

Results with a measured potency or affinity are listed apart. Results filed as inconclusive are left out. Values without a mark were called inactive. The source made the active and inactive calls.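 The calls were made as follows: active = signal loss with fitted half-maximal concentration at or below twice the top valid tested dose in every test run; inconclusive = runs disagree, flat 30 to 70% signal loss, or poor fit; inactive = all runs flat, opposite direction, or potency beyond limit.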

The test can be described thus: general mammalian cell viability loss – inhibitor set, cherry-pick, set 2, cytotoxicity control for miR-122 modulator project, dose response (AID 720697).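 Also: 0% = median of neutral control wells and -100% = MG132 positive control wells.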

For the compound `O=C(COC(=O)Cc1ccc(S(=O)(=O)N2CCOCC2)s1)Nc1ccc2c(c1)OCO2`, the result was inactive. Turning to `C[C@@H]1CN([C@H](C)CO)C(=O)c2cccc(NC(=O)c3ccc(-c4nccs4)cc3)c2O[C@H]1CN(C)S(=O)(=O)c1ccc(F)cc1`, the outcome was inactive. Consider `CN(C)CCCN(C(=O)CCc1ccccc1)c1nc2ccc(Br)cc2s1`, for which the call was inactive. The same measure, in the same setting: in the case of `COc1cccc(-c2nn(-c3ccccc3)cc2CO)c1` it was “inactive”; in that of `CCCNC(=O)Nc1ccc2c(c1)C(=O)N(C)[C@H]1CC[C@H](CC(=O)NC3CCC3)O[C@H]1CO2`, “inactive”. Regarding `CNC(=O)c1nc(C)n(-c2cc(Cl)cc(Cl)c2)n1`, the activity change, negative = cytotoxicity was 4.99% [at 6 µM].

For the compound `COc1ccc(CNC(=O)C[C@H]2CC[C@H]3[C@H](COc4ccc(NC(=O)C(C)C)cc4C(=O)N3C)O2)cc1`, the compound was called inactive.

Turning to `Cc1cc(C)cc(Oc2ccc(NC(=O)C3CC=CCC3C(=O)O)cc2)c1` (centres undefined), the compound was called inactive. Turning to `O=C(NC[C@H]1N[C@H](CO)[C@@H]1c1ccc(-c2ccccc2F)cc1)c1ccccc1`, the call was inactive.
